INS promoter inh: TRM-6 insulin promoter activity inhibition; TRM-6 cells (human fetal islet line), insulin promoter-eGFP reporter, imaging; reporter expression induced with tamoxifen; inhibition, % at 2 µM; 130,000 tested, 0.9% active;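 active = inhibition above the mean plus 3 SD, with well images judged a real hit on visual review, cut at about 60% in these data, passing the limit was not always enough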
PTEN del growth: suppresses growth of cells with PTEN deletion; HCT116 PTEN-null viability, CellTiter-Glo, 60 h; hits give low values; viability, % at 10 µM; 140,000 tested, 1.2% active; AID 827;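 active = viability at or below a set limit, 4 SD under the median of all tested compounds, cut at about 3.7% in these data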;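 note: PTEN knockout HCT116 line with beta catenin targeted HCT116 as companion control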
p97 inhibitor: inhibitors of human p97 ATPase; AID 1481; P55072; recombinant p97 ATPase, Kinase-Glo ATP luminescence, 3 h; inhibition, % at 8 µM; 220,000 tested, 0.42% active; in the data active = inhibition above about 15%
bCat KO growth: beta-catenin-lacking colon tumor cell growth suppression; 140,000 tested, 1.5% active; HCT116 beta-catenin knockout viability, CellTiter-Glo, 60 h; hits give low values; viability, % at 10 µM; AID 818;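 active = viability at or under a set limit, the compound median less 4 SD, cut at about 6% in these data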
L major viab: reduces viability of Leishmania major promastigotes; resazurin fluorescence viability; 200,000 tested, 9% active; inhibition, % at 10 µM; in the data active = inhibition above about 50%;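 note: promastigotes grown with compound for 44 hours at 28 °C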
ROMK primary: modulates human ROMK potassium channel activity; 130,000 tested, 2% active; B-score at 10 µM; P48048; AID 1918; Tet-inducible ROMK, thallium flux fluorescence; actives lie on both sides;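 active = signal ratio slope over the read window, or its plate-corrected B-score, at least 3 SD from the plate mean, either direction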;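 note: B-score of the F/F0 ratio slope over 7 to 12 s after thallium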
Target sequence (P48048 whole entry, looked up): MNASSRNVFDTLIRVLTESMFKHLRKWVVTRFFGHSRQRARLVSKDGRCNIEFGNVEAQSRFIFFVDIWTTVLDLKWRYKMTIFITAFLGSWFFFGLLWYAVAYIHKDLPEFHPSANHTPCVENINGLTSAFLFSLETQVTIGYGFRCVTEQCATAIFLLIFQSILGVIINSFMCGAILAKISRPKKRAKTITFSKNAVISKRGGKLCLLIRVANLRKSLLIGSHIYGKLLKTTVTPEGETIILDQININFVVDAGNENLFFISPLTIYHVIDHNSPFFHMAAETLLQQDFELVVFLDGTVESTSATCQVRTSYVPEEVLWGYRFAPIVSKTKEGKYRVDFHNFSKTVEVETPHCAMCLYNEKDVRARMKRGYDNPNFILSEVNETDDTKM
Each line names hits and unclear results; the compound was inactive in the other large screens. An excerpt weighted towards active compounds, which were near 10% of everything screened.

CN(c1ccccc1)S(=O)(=O)c1cccc(NC(=O)c2cc(=O)c3ccccc3o2)c1	L major viab 80.5 (no result: PTEN del growth, bCat KO growth)
COc1ccc(C(=O)n2nc(-c3ccccc3)nc2SC)cc1	none (no result: ROMK primary)
CCN(CC)S(=O)(=O)c1ccc(C(=O)C(C#N)c2ccccn2)cc1 (stereo unspecified)	INS promoter inh 73 (no result: ROMK primary)
COc1cccc(NC(=S)N2CCCN(Cc3ccc(F)cc3)C2)c1	L major viab 87 (no result: PTEN del growth, bCat KO growth)
CS(=O)(=O)Nc1ccccc1C(=O)Nc1cc(Cl)cc(Cl)c1	none
CCOC(=O)c1ccccc1NC(=O)Cn1c(=O)n(Cc2ccccc2)c(=O)c2c(C)c(C)sc21	none
O=[N+]([O-])c1ccc(C2Oc3ccccc3C3CC(c4ccccc4)=NN32)s1 (stereo unspecified)	PTEN del growth 2.1, bCat KO growth 3.3, L major viab 99
O=C(Nc1cccc(NC(=O)c2cccs2)c1)c1ccco1	L major viab 72 (no result: ROMK primary)
NC(=O)COC(=O)c1ccccc1Nc1ccc(SC(F)F)cc1	none (no result: ROMK primary)
O=C(CSc1ccccc1)N(c1ccc(Br)cc1)c1nccs1	L major viab 67
Cc1sc(NC(=O)C2CCCC2)c(C#N)c1C	none
O=C(N/N=C\c1cn(-c2ccccc2)nc1-c1ccccc1)c1ccc(Br)o1	none (no result: ROMK primary)
Cc1ccc(S(=O)(=O)NNC(=O)C(O)(c2ccccc2C)c2ccccc2C)cc1	none
[O-]c1c[n+](-c2ccc(-[n+]3cc([O-])on3)cc2)no1	none (no result: INS promoter inh, PTEN del growth, bCat KO growth)
COc1cc(/C=N/NC(=O)COc2ccccc2[N+](=O)[O-])ccc1OC(=O)c1ccco1	L major viab 56.5
COc1cc(S(=O)(=O)N2CCOCC2)ccc1NC(=O)COC(=O)CC12CC3CC(CC(C3)C1)C2	L major viab 99.8 (no result: INS promoter inh)
Cc1ccccc1N(CC(=O)N/N=C/c1cc(C)n(-c2ccccc2C)c1C)S(C)(=O)=O	ROMK primary 8.5
CCn1cc(C(=O)NCCCN2CCCC(C)C2)c(=O)c2cc(S(=O)(=O)N3CCc4ccccc4C3)ccc21 (stereo unspecified)	L major viab 100 (no result: PTEN del growth, bCat KO growth)
COc1cc(/C=N/Nc2nc(N3CCCCC3)nc(N3CCCCC3)n2)ccc1OC(=O)c1ccco1	L major viab 59.5 (no result: PTEN del growth, bCat KO growth)
Cn1c(-c2c(N)n(CCCc3ccccc3)c3nc4ccccc4nc23)nc2ccccc21	L major viab 97.8 (no result: ROMK primary)
COc1cccc(C2=NOC(C(=O)Nc3cc(C)on3)C2)c1 (stereo unspecified)	none (no result: INS promoter inh, PTEN del growth, bCat KO growth, L major viab, ROMK primary)
O=C(O)c1ccc(NC(=O)C2(c3ccccc3)CCCC2)cc1	none (no result: INS promoter inh, PTEN del growth, bCat KO growth, L major viab, ROMK primary)
COc1ccc(C2=NN(CCC(=O)NCc3ccc4c(c3)OCO4)C(=O)CC2)cc1	L major viab 54
Cc1ccc(S(=O)(=O)N/N=C\c2ccc(Cl)c([N+](=O)[O-])c2)cc1	none (no result: ROMK primary)
CNC(=S)SCCOc1ccccc1	none (no result: INS promoter inh, PTEN del growth, bCat KO growth, L major viab, ROMK primary)
CCOc1ccc(Nc2nc(N3CCCC3)nc(N3CCN(c4ccc(OC)cc4)CC3)n2)cc1	L major viab 55 (no result: PTEN del growth, bCat KO growth)
CCOc1cc(/C=N/NC(=O)COc2ccc(Cl)cc2)ccc1OS(=O)(=O)c1ccccc1	L major viab 96
CCOC(=O)N1CCN(CCC(=O)c2ccc(Cl)cc2)CC1	L major viab 94.5
CC(C)Cn1c(N)c(C(=O)COC(=O)c2ccc(Cl)cc2)c(=O)n(C)c1=O	none (no result: PTEN del growth, bCat KO growth)
O=C(NNc1ccc(C2CCCCC2)cc1)C(O)(c1ccccc1)c1cccs1 (stereo unspecified)	L major viab 99 (no result: ROMK primary)
Cc1ccc(NC(=O)COC(=O)c2cccc3c(=O)c(C)c(-c4ccccc4)oc23)cc1	L major viab 66
CCN(CCCNC(=O)COc1cc(=O)n(C)c2ccccc12)c1ccccc1	L major viab 65
C=CCN1C(=O)CSc2ccc(C(=O)NCCC3=CCCCC3)cc21	L major viab 76
COc1ccc(-c2nc(-c3ccccc3)c(-c3cccs3)[nH]2)cc1OC	L major viab 66.2
COc1ccc(-n2nc([N+](=O)[O-])c(=NCCCN3CCCC3=O)n2O)cc1	none (no result: INS promoter inh, PTEN del growth, bCat KO growth)
COc1ccc(C2=CSC3=NNC4(CCCCC4)NN23)cc1	L major viab 67 (no result: PTEN del growth, bCat KO growth)
CCN(CC)CCOC(=O)c1ccc(NC(=O)/C=C/c2cccs2)cc1	L major viab 69.0
CC(C)c1ccc(C(C(=O)NC2CCCCC2)N(C(=O)c2ccccn2)c2cccnc2)cc1 (stereo unspecified)	none (no result: PTEN del growth, bCat KO growth)
CSc1cccc(NC(=O)C(C)NS(=O)(=O)c2ccc(F)cc2)c1 (stereo unspecified)	none
C=CCc1ccc(OCCN2CCc3ccccc3C2)c(OC)c1	L major viab 83 (no result: INS promoter inh, PTEN del growth, bCat KO growth)
CSc1cccc(NC(=S)N(CCCN2CCCC2)Cc2cccs2)c1	L major viab 99 (no result: PTEN del growth, bCat KO growth)
COc1ccc2[nH]c(=O)c(CN(C(=O)NC3CCCCC3)C3CCCCC3)cc2c1	L major viab 99.7
CCCCNCCCOc1cc(Cl)ccc1Cl	L major viab 98 (no result: ROMK primary)
COC(=O)c1ccc(C(C(=O)NC2CCCCC2)N(C(=O)Cc2cccs2)C2CC2)cc1 (stereo unspecified)	none (no result: ROMK primary)
CCC(C(=O)Nc1cccc(C(=O)O)c1)c1ccccc1 (stereo unspecified)	none (no result: INS promoter inh, PTEN del growth, bCat KO growth)
CCc1ccccc1N(CC(=O)NCc1ccco1)C(=O)c1snc(C(N)=O)c1N	L major viab 62 (no result: ROMK primary)
N=c1n(CC(=O)c2ccc([N+](=O)[O-])cc2)c2ccccc2n1Cc1ccccc1Cl	L major viab 101 (no result: ROMK primary)
COC(=O)c1ccc(C(C(=O)NC2CCCCC2)N(Cc2ccccc2)C(=O)Cc2cccs2)cc1 (stereo unspecified)	L major viab 99.2
CCC(Sc1nc2cc(OC)c(OC)cc2c(=O)n1CCc1ccc(OC)c(OC)c1)C(=O)NCCOC (stereo unspecified)	L major viab 80 (no result: PTEN del growth, bCat KO growth)
Cc1occc1C(=O)NN1C(=O)C2C3CCC(O3)C2C1=O (stereo unspecified)	none
CCn1c(CNc2ccc(Cl)cc2)nnc1SCC(=O)OC1CCCCC1	ROMK primary -4.2
O=C(CSc1nnc(-c2ccc(Br)cc2)n1CCc1ccccc1)NC1CCS(=O)(=O)C1 (stereo unspecified)	none (no result: INS promoter inh)
CC(C)N(C)CCOC(=O)C1COc2ccccc2O1 (stereo unspecified)	none (no result: INS promoter inh, PTEN del growth, bCat KO growth, L major viab)
CCn1nnnc1-c1ccc(OC)c(S(=O)(=O)Nc2ccc(C)c(C)c2)c1	L major viab 99
CNC(=O)c1[nH]cnc1C(=O)Nc1ccccc1C	none
S=C(Nc1ccc(Cl)cc1)N1CCN(C2CCCCC2)CC1	L major viab 80.5 (no result: INS promoter inh)
O=C(Nc1ccc2c(c1)CCC2)c1ccccc1	none (no result: INS promoter inh, ROMK primary)
Fc1ccc(-c2nnc(CSc3nnc4ccccn34)o2)cc1	none
Cc1ccc(S(=O)(=O)N2CCOCC2)cc1C(=O)Nc1cccc(S(=O)(=O)N2CCCC2)c1	none (no result: INS promoter inh, PTEN del growth, bCat KO growth)
CCOC(=O)C(=NC(C)CC)NNc1ccc(Br)cc1 (stereo unspecified)	none
Cc1ccc(-c2cc(C(F)(F)F)n3nc(C(=O)NCCCn4ccnc4)cc3n2)cc1C	L major viab 100.3 (no result: INS promoter inh)
O=C(COC(=O)CC1CC2CCC1C2)Nc1cccc(S(=O)(=O)NC2=NCCCCC2)c1 (stereo unspecified)	none (no result: PTEN del growth, bCat KO growth)
Cn1/c(=N\NC(=O)c2ccccc2Cl)sc2ccccc21	none (no result: PTEN del growth, bCat KO growth)

Bioassay records as filed in PubChem BioAssay.
